Sampled rows, rich in hits. Any-hit rate of the full collection: about 3.5%.
Pf apPOL inh = Pf-apPOL DNA polymerase inhibition. hit rate 0.25% among 210,000. Recombinant Pf-apPOL, molecular beacon fluorescence, 1.5 h. inhibition, % at 10 µM
mHTT CaM bind = inhibitors of human mutant huntingtin-calmodulin interaction; AID 1671202; AlphaScreen His-mHTT/GST-CaM binding, luminescence; hit rate 3.6% among 190,000; P42858; inhibition, % at 15 µM
Of the large screens only hits and unclear results are named; the others gave an inactive call. Rule as the data show it: active = inhibition above about 50%; inactive = the rest.

CCSc1nnc(NC(=O)c2cc(OC)cc(OC)c2)s1	none
N#CC1=C(N)N(c2ccccc2F)C2=C(C(=O)CCC2)C1c1cccc([N+](=O)[O-])c1 (stereo not given)	none
CCN1c2cc(Cl)ccc2C(=O)NC12CCN(C(=O)NCc1ccc(F)cc1)CC2	mHTT CaM bind 58
O=C(Nc1nnc(-c2ccno2)o1)c1cccs1	mHTT CaM bind 82
Cn1cnc([N+](=O)[O-])c1Sc1cn2c(n1)CCC2	none
Cc1ccc(Cl)cc1NC(=O)C(=O)NCC1CCN(C(=O)Nc2ccc(F)cc2)CC1	none
COc1ccc(Cl)cc1NC(=O)c1c(NCc2cccnc2)sc2c1CCC(C)C2 (stereo not given)	mHTT CaM bind 78
Oc1ccccc1C=Nc1ccc(O)c(-c2nc3ccccc3s2)c1	none
Cn1c(C(=O)NCc2ccco2)cc2c1CCN(Cc1ccccc1)C2	none
COc1cc(-c2nc3sc(-c4cc(OC)c(O)c(OC)c4)nc3s2)cc(OC)c1O	none (no result: Pf apPOL inh)
CCSc1ccccc1C(=O)Nc1nnc(-c2ccsc2)o1	mHTT CaM bind 84.2
COc1ccc(NS(=O)(=O)c2ccc3[nH]c4c(c3c2)CCCCC4)cc1	mHTT CaM bind 57
Cc1ccnc(NS(=O)(=O)c2ccc(NC(=O)CSc3nc(C)cc(=O)[nH]3)cc2)n1	none
COc1cc(C2CC(c3ccccc3O)=NN2)ccc1O (stereo not given)	mHTT CaM bind 89
COc1cc2c(cc1OC)C(C(=O)NCCc1cccc(C)c1)C1c3ccccc3CCN1C2=O (stereo not given)	mHTT CaM bind 89
COc1cc(C=Nc2ccc(C)c(C)c2)ccc1O	none
O=C(Nc1ccccc1)c1cccc2c1-c1ccccc1C2=O	none (no result: mHTT CaM bind)
Cn1cc(S(=O)(=O)Nc2ccc(F)cc2Cl)c2cccnc21	Pf apPOL inh 92.9, mHTT CaM bind 68.7
CNC(=O)CN1c2ccccc2C(C)(C)C12C=Cc1cc([N+](=O)[O-])ccc1O2 (stereo not given)	mHTT CaM bind 96
O=C(c1ccc2[nH]ccc2c1)N1CCC2(CC1)NC(=O)N(Cc1ccc(F)cc1)C2=O	none
Fc1ccc2c(c1)C1OCCC1C(c1ccccc1)N2 (stereo not given)	none (no result: Pf apPOL inh)
CCOCCCNc1nc(C)nc2onc(CC)c12	none
O=[N+]([O-])c1ccc(NC(c2ccco2)c2ccc3cccnc3c2O)cc1 (stereo not given)	mHTT CaM bind 100
COCCCNC(=O)c1cnn2c(C)c(Cc3ccc(Cl)cc3)c(C)nc12	mHTT CaM bind 90
O=C(Nc1ccccc1)N1CCc2[nH]cnc2C1c1ccccn1 (stereo not given)	mHTT CaM bind 51
O=C(NCc1cccnc1)C1CCN(Cc2cc3ccccc3n2Cc2ccccc2)CC1	mHTT CaM bind 68
Cc1cc(OCC(=O)N2CCCCC2CCN2CCCC2)ccc1Cl (stereo not given)	none
O=C1S/C(=C\c2ccco2)C(=O)N1c1ccccc1	none
CCN1c2cc(C)ccc2-n2cccc2C12CCN(C(=O)NC(C)C)CC2	mHTT CaM bind 99.5
Cc1ccc(NC(=O)COc2ccc(Cl)cc2C)c(Br)c1	none
CCOc1ccc(C2N(c3ccc(Cl)cc3)C(=O)C3CCCN32)cc1OC (stereo not given)	none
CCC(=O)N1CCc2cc(N3CC(C(=O)Nc4ccc(C(C)=O)cc4)CC3=O)ccc21 (stereo not given)	none
O=C(NC1CC1)c1ccn2c(-c3cc(F)cc(F)c3)nnc2c1	none
Cc1ccccc1-n1nc2c(c1NC(=O)c1cccc([N+](=O)[O-])c1)CSC2	none
Cc1ccc(C)c(N=Cc2c(O)[nH]c3ccccc23)c1	none
CS(=O)(=O)N1CCC(C(=O)NCCc2csc(-c3cccs3)n2)CC1	none
CCOc1nccnc1N1CCC(NC(=O)Cc2c(C)noc2C)C1 (stereo not given)	none
COc1ccc(C2CC(=O)Oc3cc(OC)c(OC)c(OC)c32)cc1 (stereo not given)	none
Cc1ccc(N(C(=O)Cc2ccccc2)C2C=CS(=O)(=O)C2)cc1Cl (stereo not given)	none
COc1cccc(C2=NC(C(C)C)NC(c3cc(Cl)ccc3O)C2)c1 (stereo not given)	mHTT CaM bind 52.0
CC1(C)C(C=C(Cl)Cl)C1C(=O)Nc1sc2c(c1C#N)CCC2 (stereo not given)	none
CC(C)(C)C(=O)Nc1ccc(N2CCN(C(=O)c3cccc(F)c3)CC2)nc1	none
CC1CCN(C(=O)c2ccc3c(c2)CC(=O)N3C)CC1	none
COc1cc2c(cc1OC)C(COc1ccccc1OC)N(C(=O)C(C)C)CC2 (stereo not given)	none
COc1ccc(NC(=O)c2ncn[nH]2)c([N+](=O)[O-])c1	mHTT CaM bind 100
O=S(=O)(NCc1ccc(Cl)c(Cl)c1)c1ccc(F)cc1	none
CC(C)(C)c1ccc(C2=N/C(=C\c3cccc([N+](=O)[O-])c3)C(=O)O2)cc1	none
O=C(NCCCN1CCOCC1)C1CCCN(c2nccnc2Sc2ccccc2)C1 (stereo not given)	none
O=C(OCc1cc(-c2ccc3c(c2)OCCO3)on1)c1c[nH]c2ccccc12	none
CCc1cccc2c1NC(c1ccc(OC)c([N+](=O)[O-])c1)C1CC=CC21 (stereo not given)	mHTT CaM bind 59
CCOc1ccc(N2CC(c3nnc(NC(=O)Cc4ccccc4C)o3)CC2=O)cc1 (stereo not given)	none
CC1CCN(c2nnc(C(=O)NCc3ccccn3)c3ccccc23)CC1	none
O=C(Nc1cc(Cl)ccc1Cl)c1cccc(S(=O)(=O)N2CCCCC2)c1	none
O=C(c1ccc(F)cc1F)N1CCN(c2ccc(-c3cccnc3)nn2)CC1	none
O=C1C(=Cc2ccc(SC3CCCCC3)c([N+](=O)[O-])c2)SC(=S)N1Cc1ccccc1	none (no result: mHTT CaM bind)
COc1ccccc1CNS(=O)(=O)c1ccc2[nH]c(=O)sc2c1	none
Cc1ccc(N2C(=O)CC(N3CCN(c4ccccc4)CC3)C2=O)c(C)c1 (stereo not given)	none
CC(C)(C)C(O)CCNC(=O)Nc1ccc2c(c1)OCO2 (stereo not given)	none
CC(C)(C)NC(=O)NC1CCN(C(=O)C2CC2)C1 (stereo not given)	none
COc1cc(C2NCCC3(O)CCCCC23)cc(OC)c1OC (stereo not given)	none
CCSc1nnc2c(n1)OC(c1ccccn1)Nc1ccccc1-2 (stereo not given)	Pf apPOL inh 93
CCN(CC)CCN1C(=O)C(=O)C(=C(O)c2ccc(OC)cc2C)C1c1ccncc1 (stereo not given)	none
Cc1cccc(C(=O)Nc2ccc(F)cc2)c1	none
CCOc1ccc(N(CC)C(=O)c2nc(C)n(C3CCN(S(C)(=O)=O)CC3)c2C)cc1	none
O=C1c2ccccc2-c2onc3ccc(Cl)c1c23	none
O=C(c1ccc(-c2cncnc2)nc1)N1CCCCC1	none
COc1ccc(C2CC(=O)Oc3c(C(CCN4CCOCC4)c4ccc5c(c4)OCO5)c(OC)cc(OC)c32)cc1 (stereo not given)	mHTT CaM bind 78.9
Oc1ccc2ccccc2c1C1Nc2cccc3cccc(c23)N1	mHTT CaM bind 89 (no result: Pf apPOL inh)
Cc1ccccc1-n1nc2c(c1NC(=O)c1ccccc1C(F)(F)F)CSC2	none
O=CN1CCN(C2CC(=O)N(c3ccccc3)C2=O)CC1 (stereo not given)	none

Compound activity (PubChem)
